Reference: PubChem BioAssay (NCI)
Compounds without any hit were thinned out: in the full panel of roughly 79,000, 15% have a hit. Calls of active or inactive are those of the source. Rule as the data show it: active = growth inhibition above about 70%; inactive = the rest.

Columns and labels:
[1] = NCI Yeast Anticancer Drug Screen. Data for the wt2 strain (AID 169);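 also: 0% = growth of vehicle-treated yeast cultures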; details: S. cerevisiae wt2 strain growth inhibition, hits give high values
Summary of the method: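 Compound exposure of yeast; growth compared with vehicle controls; inhibition reported.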

[2] = NCI Yeast Anticancer Drug Screen. Data for the mlh1 strain (AID 171);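 also: 0% = growth of vehicle-treated control cultures of the same strain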; details: S. cerevisiae mlh1 strain growth inhibition, hits give high values
Summary of the method: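 Compounds are applied to a genetically altered yeast strain, and its growth is compared with that of vehicle-treated cultures to give percent inhibition.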

[3] = NCI Yeast Anticancer Drug Screen. Data for the sgs1 strain (AID 173);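 also: 0% = growth of vehicle-only control cultures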; details: S. cerevisiae sgs1 mutant, hits give high values
Summary of the method: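 Compounds applied to genetically altered yeast; growth compared with vehicle-treated cultures to give % inhibition.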

[4] = NCI Yeast Anticancer Drug Screen. Data for the mlh1 rad18 strain (AID 175); details: S. cerevisiae mlh1 rad18 strain growth inhibition, hits give high values
Summary of the method: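 Cells of a genetically altered yeast strain, deficient in DNA damage repair, were treated with compound. Their growth was then compared with that of vehicle-treated cultures to give inhibition.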

[5] = NCI Yeast Anticancer Drug Screen. Data for the rad18 strain (AID 177); details: S. cerevisiae rad18 mutant growth inhibition, hits give high values
Summary of the method: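 Compounds are applied to a repair-deficient yeast strain, and growth is compared with that of vehicle-treated cultures to give percent inhibition.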

[6] = NCI Yeast Anticancer Drug Screen. Data for the rad52 strain (AID 147);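 also: 0% = growth of vehicle-treated control cultures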; details: S. cerevisiae rad52 mutant growth inhibition, hits give high values
Summary of the method: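 DNA repair-defective yeast; compound exposure; growth scored against vehicle controls.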

[7] = NCI Yeast Anticancer Drug Screen. Data for the wt1 strain (AID 149);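 also: 0% = growth of vehicle-treated wt1 cultures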; details: S. cerevisiae wt1 strain (SPY 50644) growth inhibition, hits give high values
Summary of the method: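 Vehicle-normalised growth inhibition; strain wt1; compound exposure.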

[8] = NCI Yeast Anticancer Drug Screen. Data for the rad50EPP+ strain (AID 151);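 also: 0% = growth of vehicle-treated control cultures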; details: S. cerevisiae rad50 mutant strain, hits give high values
Summary of the method: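 rad50EPP+ yeast treated with test compounds. Readout: growth vs vehicle control.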

[9] = NCI Yeast Anticancer Drug Screen. Data for the mgt1 strain (AID 153); details: S. cerevisiae mgt1 mutant growth inhibition, hits give high values
Summary of the method: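 Growth inhibition relative to vehicle controls was scored for the mgt1 yeast strain after compound exposure.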

[10] = NCI Yeast Anticancer Drug Screen. Data for the rad50 strain (AID 155);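 also: 0% = growth of vehicle-only cultures of the same strain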; details: S. cerevisiae rad50 strain growth inhibition, hits give high values
Summary of the method: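 A DNA repair-deficient yeast mutant serves as the test organism; compound-induced growth inhibition is calculated against vehicle-treated cells.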

[11] = NCI Yeast Anticancer Drug Screen. Data for the mec2-1 strain (AID 157); details: S. cerevisiae mec2-1 strain, hits give high values
Summary of the method: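 Growth inhibition is read against vehicle-treated controls after compound exposure of the mec2-1 yeast strain, which is defective in DNA damage repair or cell cycle control.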

[12] = NCI Yeast Anticancer Drug Screen. Data for the rad14 strain (AID 159);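 also: 0% = growth of vehicle-treated control cultures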; details: S. cerevisiae rad14 strain growth inhibition, hits give high values
Summary of the method: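 Vehicle-treated cultures served as the baseline for growth inhibition of a DNA repair-mutant yeast strain exposed to each compound.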

[13] = NCI Yeast Anticancer Drug Screen. Data for the sgs1 mgt1 strain (AID 161);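 also: 0% = growth of cultures given vehicle only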; details: S. cerevisiae sgs1 mgt1 strain, hits give high values
Summary of the method: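 Percent growth inhibition was derived by comparing compound-exposed mutant yeast with vehicle-exposed cultures. The strain carries alterations in DNA damage repair.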

[14] = NCI Yeast Anticancer Drug Screen. Data for the CLN2oe strain (AID 163);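 also: 0% = growth of vehicle-only control cultures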; details: S. cerevisiae CLN2oe strain, hits give high values
Summary of the method: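 Compound-treated yeast; growth vs vehicle ctrl = % inhibition. Genetically altered strain (cell-cycle control).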

[15] = NCI Yeast Anticancer Drug Screen. Data for the cln2 rad14 strain (AID 165);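 also: 0% = growth equal to vehicle treated cultures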; details: S. cerevisiae cln2 rad14 strain, hits give high values
Summary of the method: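 Growth inhibition, relative to vehicle-treated controls, is the read-out. The test organism is a yeast strain with defined genetic alterations, cln2 rad14.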

[16] = NCI Yeast Anticancer Drug Screen. Data for the bub3 strain (AID 167); details: S. cerevisiae bub3 mutant strain, hits give high values
Summary of the method: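 Inhibition values come from growth of compound-treated mutant yeast normalised to vehicle-treated controls.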

[17] = at 5.0 µM (retest, dose inferred, filed as 0.5)
[18] = at 50.0 µM (retest, dose inferred, filed as 5.0)

Measured: growth inhibition

CC(=O)CC(c1ccccc1)c1c(O)c2ccccc2oc1=O (centres undefined)
inactive: [1]; at 1.2 µM -20% | [1]; at 3.7 µM -9% | [1]; at 11.0 µM -13% | [1]; at 33.0 µM 11% | [2]; at 1.2 µM -15% | [2]; at 3.7 µM -3% | [2]; at 11.0 µM 3% | [2]; at 33.0 µM 43% | [3]; at 1.2 µM 11% | [3]; at 3.7 µM 14% | [3]; at 11.0 µM 7% | [3]; at 33.0 µM 42% | [4]; [17] 32% | [4]; at 50.0 µM 44.5% | [5]; at 1.2 µM -12% | [5]; at 3.7 µM 1% | [5]; at 11.0 µM 11% | [5]; at 33.0 µM 27%
active: [1]; at 100.0 µM 77% | [2]; at 100.0 µM 85% | [3]; at 100.0 µM 84% | [4]; [18] 99% | [5]; at 100.0 µM 78%

O=C(c1cc(=O)c2ccc(O)cc2o1)c1ccc(Cl)cc1Cl
inactive: [6]; at 1.2 µM -31% | [6]; at 3.7 µM -32% | [6]; at 11.0 µM 8% | [7]; at 1.2 µM -6% | [7]; at 3.7 µM 1% | [7]; at 11.0 µM -2% | [8]; at 1.2 µM -23% | [8]; at 3.7 µM -7% | [8]; at 11.0 µM 52% | [9]; at 1.2 µM -9% | [9]; at 3.7 µM -18% | [9]; at 11.0 µM 21% | [10]; at 1.2 µM -11% | [10]; at 3.7 µM -16% | [10]; [17] 23% | [10]; at 11.0 µM 12% | [11]; at 1.2 µM -27% | [11]; at 3.7 µM -13% | [11]; [17] -30% | [11]; at 11.0 µM 5% | [12]; at 1.2 µM 2% | [12]; at 3.7 µM 4% | [12]; at 11.0 µM 19% | [13]; [17] 3% | [14]; at 1.2 µM -23% | [14]; at 3.7 µM -8% | [14]; at 11.0 µM 23% | [15]; [17] 13% | [16]; at 1.2 µM -16% | [16]; at 3.7 µM -11% | [16]; [17] 23% | [16]; at 11.0 µM 46% | [1]; at 1.2 µM -4% | [1]; at 3.7 µM -4% | [1]; at 11.0 µM 0% | [1]; at 33.0 µM 68% | [2]; at 1.2 µM -19% | [2]; at 3.7 µM -7% | [2]; at 11.0 µM 33% | [3]; at 1.2 µM -18% | [3]; at 3.7 µM -14% | [3]; at 11.0 µM 60% | [4]; [17] 37% | [5]; at 1.2 µM -6% | [5]; at 3.7 µM -19% | [5]; at 11.0 µM 19%
active: [6]; at 33.0 µM 90% | [6]; at 100.0 µM 92% | [7]; at 33.0 µM 75% | [7]; at 100.0 µM 92% | [8]; at 33.0 µM 94% | [8]; at 100.0 µM 96% | [9]; at 33.0 µM 89% | [9]; at 100.0 µM 90% | [10]; at 33.0 µM 94% | [10]; [18] 95% | [10]; at 50.0 µM 86.5% | [10]; at 100.0 µM 93% | [11]; at 33.0 µM 80% | [11]; [18] 95% | [11]; at 50.0 µM 85.2% | [11]; at 100.0 µM 93% | [12]; at 33.0 µM 76% | [12]; at 100.0 µM 91% | [13]; [18] 92% | [13]; at 50.0 µM 88% | [14]; at 33.0 µM 94% | [14]; at 100.0 µM 92% | [15]; [18] 93% | [15]; at 50.0 µM 78.2% | [16]; at 33.0 µM 95% | [16]; [18] 97% | [16]; at 50.0 µM 88.5% | [16]; at 100.0 µM 94% | [1]; at 100.0 µM 88% | [2]; at 33.0 µM 91% | [2]; at 100.0 µM 92% | [3]; at 33.0 µM 95% | [3]; at 100.0 µM 94% | [4]; [18] 96% | [4]; at 50.0 µM 85.5% | [5]; at 33.0 µM 94% | [5]; at 100.0 µM 94%

CCCCCCCSCC1C(=O)C23C(O)C1CCC2C12COC3(O)C(O)C1C(C)(C)CCC2O (centres undefined)
inactive: [6]; at 1.2 µM 13% | [6]; at 3.7 µM 14% | [7]; at 1.2 µM 16% | [7]; at 3.7 µM 5% | [8]; at 1.2 µM 26% | [8]; at 3.7 µM 27% | [8]; at 11.0 µM 32% | [8]; at 33.0 µM 28% | [8]; at 100.0 µM 6% | [9]; at 1.2 µM 20% | [9]; at 3.7 µM 20% | [10]; at 1.2 µM 13% | [10]; at 3.7 µM 16% | [10]; [17] -12% | [10]; at 11.0 µM 66% | [11]; at 1.2 µM 23% | [11]; at 3.7 µM 15% | [11]; [17] 2% | [11]; at 11.0 µM 67% | [12]; at 1.2 µM -9% | [12]; at 3.7 µM 5% | [13]; [17] 28% | [14]; at 1.2 µM 19% | [14]; at 3.7 µM 6% | [15]; [17] 54% | [16]; at 1.2 µM 4% | [16]; at 3.7 µM 9% | [16]; [17] 65% | [1]; at 1.2 µM 14% | [1]; at 3.7 µM 0% | [1]; at 11.0 µM 67% | [2]; at 1.2 µM -1% | [2]; at 3.7 µM 23% | [3]; at 1.2 µM 26% | [3]; at 3.7 µM 19% | [4]; [17] 50% | [5]; at 1.2 µM -1% | [5]; at 3.7 µM 2%
active: [6]; at 11.0 µM 71% | [6]; at 33.0 µM 94% | [6]; at 100.0 µM 85% | [7]; at 11.0 µM 82% | [7]; at 33.0 µM 95% | [7]; at 100.0 µM 90% | [9]; at 11.0 µM 88% | [9]; at 33.0 µM 96% | [9]; at 100.0 µM 89% | [10]; at 33.0 µM 93% | [10]; [18] 74% | [10]; at 50.0 µM 87.5% | [10]; at 100.0 µM 81% | [11]; at 33.0 µM 94% | [11]; [18] 97% | [11]; at 50.0 µM 88.2% | [11]; at 100.0 µM 87% | [12]; at 11.0 µM 84% | [12]; at 33.0 µM 95% | [12]; at 100.0 µM 91% | [13]; [18] 95% | [13]; at 50.0 µM 87.8% | [14]; at 11.0 µM 89% | [14]; at 33.0 µM 97% | [14]; at 100.0 µM 91% | [15]; [18] 97% | [15]; at 50.0 µM 85.8% | [16]; at 11.0 µM 78% | [16]; at 33.0 µM 94% | [16]; [18] 97% | [16]; at 50.0 µM 86.2% | [16]; at 100.0 µM 90% | [1]; at 33.0 µM 95% | [1]; at 100.0 µM 93% | [2]; at 11.0 µM 93% | [2]; at 33.0 µM 95% | [2]; at 100.0 µM 91% | [3]; at 11.0 µM 89% | [3]; at 33.0 µM 95% | [3]; at 100.0 µM 84% | [4]; [18] 94% | [4]; at 50.0 µM 88.8% | [5]; at 11.0 µM 89% | [5]; at 33.0 µM 94% | [5]; at 100.0 µM 87%
